Test [1] can be described thus: qHTS drug screen for cell cycle checkpoint inhibitors in PARPi-resistant BRCA-mutant ovarian cancer cell lines. (AID 1963452; calls by dose curve). Conditions: PEO1/OlaR viability, CellTiter-Glo luminescence, 96 h, stronger effect = lower value. The method, boiled down: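 PEO1, PEO4 and PEO1/OlaR ovarian cancer cells, 600 per well, exposed 96 h at 37C to a dilution series. Viability read by CellTiter-Glo luminescence, normalized to DMSO and empty wells; activity summarized as Z-AUC.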

The nature of test [2]: qHTS profiling for inhibitors of Plasmodium falciparum proliferation (AID 504749). Also: potency is read from the fitted curve at half-maximal effect.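 As to activity, negative = inhibition: 0% = DMSO vehicle and full inhibition = artemisinin control.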 As to all read-outs here: nearly all actives have a fitted effect of over 60% in size. The note with it: P. falciparum in erythrocytes, SYBR Green DNA, 72 h; for activity, negative = inhibition: at 28.7 µM (top of the series). The gist of the method: (§1)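 Three-day growth assay of blood-stage parasites in erythrocytes (0.3% parasitemia, 2.5% hematocrit) at 37 C, 5% CO2, quantified by SYBR Green DNA staining after overnight detergent lysis.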
For orientation: In qHTS, concentration-response curves come from the screen itself.

The next test relates to 3D7. Described as above. Conditions: P. falciparum in erythrocytes, SYBR Green DNA, 72 h; series mostly up to 28.7 µM. The method, boiled down:
as §1

In the next test the test system is 7G8. Described as above. Conditions: P. falciparum in erythrocytes, SYBR Green DNA, 72 h; series mostly up to 28.7 µM. The method, boiled down: as §1
Another test concerns AA1029. Described as above. The note with it: P. falciparum in erythrocytes, SYBR Green DNA, 72 h; series mostly up to 28.7 µM. The gist of the method:
as §1

In another test the test system is AS120. The description is as above. Conditions: P. falciparum in erythrocytes, SYBR Green DNA, 72 h; series mostly up to 28.7 µM. The gist of the method:
as §1

The test system of another test is ATS189. Described as above. The note with it: P. falciparum in erythrocytes, SYBR Green DNA, 72 h; series mostly up to 28.7 µM. The gist of the method:
as §1

The subject of the next test is ATS95. Described as above. Conditions: P. falciparum in erythrocytes, SYBR Green DNA, 72 h; series mostly up to 28.7 µM. The gist of the method:
as §1

The test system of another test is C2A. The test is described as above. The note with it: P. falciparum in erythrocytes, SYBR Green DNA, 72 h; series mostly up to 28.7 µM. The gist of the method: as §1
The test system of a further test is CP185. The test is described as above. Conditions: P. falciparum in erythrocytes, SYBR Green DNA, 72 h; series mostly up to 28.7 µM. The method, boiled down: as §1
The test system of the next test is CP191. The description is as above. Conditions: P. falciparum in erythrocytes, SYBR Green DNA, 72 h; series mostly up to 28.7 µM. The method, boiled down: as §1
In the next test the test system is CP192. The test is described as above. Conditions: P. falciparum in erythrocytes, SYBR Green DNA, 72 h; series mostly up to 28.7 µM. The method, boiled down: as §1
A further test concerns CP194. The description is as above. The note with it: P. falciparum in erythrocytes, SYBR Green DNA, 72 h; series mostly up to 28.7 µM. The gist of the method:
as §1

A further test concerns CP201. The description is as above. Conditions: P. falciparum in erythrocytes, SYBR Green DNA, 72 h; series mostly up to 28.7 µM. The method, boiled down:
as §1

A further test concerns CP203. The description is as above. Conditions: P. falciparum in erythrocytes, SYBR Green DNA, 72 h; series mostly up to 28.7 µM. The method, boiled down:
as §1

A further test concerns CP211. The test is described as above. The note with it: P. falciparum in erythrocytes, SYBR Green DNA, 72 h; series mostly up to 28.7 µM. The method, boiled down:
as §1

The test system of another test is CP215. Described as above. The note with it: P. falciparum in erythrocytes, SYBR Green DNA, 72 h; series mostly up to 28.7 µM. The method, boiled down: as §1
A further test relates to CP217. The description is as above. The note with it: P. falciparum in erythrocytes, SYBR Green DNA, 72 h; series mostly up to 28.7 µM. The method, boiled down:
as §1

Test [3] in a line: qHTS for identification of novel therapeutic agents for treatment of microphthalmiaassociated transcription factor (MiT) renal cell carcinoma (RCC) (AID 1963991). Conditions: CellTiter-Glo, 48 h, stronger effect = lower value. The gist of the method: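 Viability of three TFE3-fusion renal carcinoma lines measured by CellTiter-Glo after 48 h treatment with each of 1912 compounds at 11 concentrations. Responses scaled between DMSO (100%) and empty wells (0%) before curve fitting.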

[4] abbreviates: measured here: PEO1 parental Z-AUC.

Results filed as inconclusive are left out. Activity calls are given as the source filed them. Unless noted, calls follow the shape of the dose curve; as a rule, active = well fitted inhibition curve with a large enough effect; inconclusive = small, poorly fitted or top-dose-only effect; inactive = flat fitted curve, though single readings scatter.

From PubChem BioAssay (NCATS) come the findings set out here.

As for `O=C(O)CCNC(=O)c1ccc(N=Nc2ccc(O)c(C(=O)O)c2)cc1`, the Z-AUC in [1] is -0.101 (inactive); in test [1] (setting [4]), 0.264; in [1] (measured here: PEO4 Z-AUC) it was 0.361. For the same molecule, the results for the activity, negative = inhibition in test [2] (parasite line A) and in [2] (parasite line B) were 4.07% (inactive) and 9.54% (inactive), respectively. Also, the Potency result in the test with 3D7, in the test on 7G8, in the test on AA1029, in the test with AS120, in the test on ATS189 and with ATS95 was “inactive” throughout. Moreover, the Potency result in the test on C2A, in the test on CP185, in the test on CP191, in the test on CP192, in the test on CP194 and with CP201 was “inactive” in each case. For the same molecule, the Potency entry in the test with CP203, in the test on CP211, in the test with CP215 and with CP217 was “inactive” each time.
Turning to `CC1(C)CCC(C)(C)c2cc(NC(=O)c3ccc(C(=O)O)cc3)ccc21`, the Z-AUC in test [1] is 0.358 (inactive); in [1] (setting [4]) it was 0.445; in [1] (measured here: PEO4 Z-AUC), -0.341. Besides, the activity, negative = inhibition was -1.01% (inactive) in test [2] (parasite line A) and -5.09% (inactive) in test [2] (parasite line B). The Potency result with 3D7, in the test on AA1029, in the test with AS120, in the test with ATS189, in the test on ATS95 and in the test on C2A was “inactive” in each case. Also, the Potency result in the test on CP185, in the test with CP191, with CP192, in the test with CP194, with CP201 and in the test with CP203 was “inactive” throughout. In addition, the Potency entry in the test with CP211, with CP215 and in the test with CP217 was “inactive” each time.
On to `O=C1CCc2ccc(OCCCCN3CCN(c4cccc(Cl)c4Cl)CC3)cc2N1`, for which the Z-AUC is -1.31 (inactive) in [1], -0.72 in test [1] (setting [4]) and -1.21 in [1] (measured here: PEO4 Z-AUC). The Potency in the test on 7G8 was 12.6 µM (active); with CP191 it was 8.91 µM (active). Moreover, the Potency entry with CP192, in the test with CP194, with CP201, with CP203, in the test with CP211 and in the test with CP215 was “inactive” in each case.
Consider `CCCCCCCCOc1ccccc1C(=O)Nc1ccc(C(=O)OCC[N+](C)(CC)CC)cc1`, for which the Potency is 12.6 µM (active) in test [2] (parasite line A); 10 µM (active) in test [2] (parasite line B); 10 µM (active) in the test with 3D7; 12.6 µM (active) in the test on 7G8; 10 µM (active) in the test on AA1029; 7.94 µM (active) with ATS95. In addition, the Potency in the test with C2A is 12.6 µM (active); with CP185, 8.91 µM (active); in the test with CP191 it was 7.94 µM (active); with CP217, 10 µM (active).
On to `C[C@]12CCC(=O)C=C1CC[C@@H]1[C@H]2[C@@H](O)C[C@@]2(C)[C@H]1CC[C@]2(O)C(=O)CO`, for which the activity, negative = inhibition was 9.9% (inactive) in test [2] (parasite line A) and 19.1% (inactive) in test [2] (parasite line B). Moreover, the Potency result in the test with 3D7, with 7G8, in the test on AA1029, with AS120, with ATS189 and in the test with ATS95 was “inactive” each time. The Potency result in the test on C2A, in the test on CP185, in the test with CP191, in the test with CP192, in the test on CP194 and with CP201 was “inactive” in each case. In addition, the Potency entry with CP211, in the test on CP215 and with CP217 was “inactive” each time.
As to `COc1cc2c(cc1OC)C1CC(=O)C(CC(C)C)CN1CC2` (stereo not given), the z-score in [3] (TFE3-RCC UOK109 viability, measured here: UOK109 Z-AUC) came out at 0.853; in test [3] (TFE3-RCC viability, measured here: UOK124 Z-AUC) it was 0.433; in [3] (TFE3-RCC viability, measured here: UOK145 Z-AUC), 0.758. Besides, the activity, negative = inhibition was 3.41% (inactive) in test [2] (parasite line A) and 0.311% (inactive) in test [2] (parasite line B). Further, the Potency entry in the test with 3D7, with 7G8, in the test with AA1029, with AS120, in the test with ATS189 and in the test on ATS95 was “inactive” each time. Besides, the Potency result in the test with C2A, in the test on CP185, in the test with CP191, in the test on CP192, in the test with CP194 and in the test on CP201 was “inactive” throughout. Besides, the Potency result in the test with CP203, in the test with CP211, with CP215 and in the test on CP217 was “inactive” in each case.
